Format in all cases: functional
Test [1] deals with Plasmodium falciparum. Briefly: GSK_TCMDC: Inhibition of Plasmodium falciparum 3D7 in whole red blood cells, using parasite LDH activity as an index of growth. Test compounds present at 2uM.
For test [2], the system named is Plasmodium falciparum. Nature of the test: GSK_TCMDC: Inhibition of Plasmodium falciparum Dd2 in whole red blood cells, using parasite LDH activity as an index of growth. Test compounds present at 2uM.
In test [3] the test system is HepG2. Briefly: GSK_TCMDC: Percent inhibition of human HepG2 cell line. Test compounds present at 10uM.

Turning to `CCCCC(=O)N(CCOC)Cc1ccc(-c2ccc(CNCCC)cn2)cc1.O=C(O)C(F)(F)F`, the Inhibition in test [1] worked out at 99%; in test [2], 68%; in test [3] it was 30%.
On to `COc1c(Br)cc(Br)cc1-c1ccc(CN2CC3CCC2CC3)[nH]1.Cl`, for which the results for the Inhibition in test [1], in test [2] and in test [3] were 98%, 100% and 91%, respectively.
For the molecule `CN(C)CCC1CCCc2ccc(NC(=O)Nc3ccc(-c4ccncc4)c4ccccc34)cc21.Cl` (stereo not given), the Inhibition in test [1] is 89%; in test [2], 27%; in test [3] it was 34%.
Taken in the same sequence, the figures for `COc1ccc(-c2cccc(NC(=O)c3cccc(Cl)c3)c2)cc1CN1CCCC1.O=C(O)C(F)(F)F` were 99%, 66% and 45%.
Taken in the same sequence, the figures for `O=C(Nc1cccc(CN2CCN(Cc3cccc(O)c3)CC2)c1)c1cc2ccccc2s1.O=C(O)C(F)(F)F` were 86%, 54% and 13%.
`OC[C@H]1CCCN1CC#Cc1cc2c(Nc3ccc(OCc4cccc(F)c4)c(Cl)c3)ncnc2s1`: the Inhibition in test [1] amounted to 89%; in test [2], 6%; in test [3], 13%.
In the case of `Cl.NOCCCCOc1cc(Cl)c(Cl)cc1Cl`, the results for the Inhibition in test [1], in test [2] and in test [3] were 92%, 5% and 6%, respectively.
For the molecule `Cc1cnc(CN(Cc2ccc(-c3ccc(CNCCc4ccc(S(C)(=O)=O)cc4)cn3)cc2)C(=O)c2ccc([N+](=O)[O-])c(C)c2)cn1.O=C(O)C(F)(F)F`, the Inhibition came to 93% in test [1], 15% in test [2] and 0% in test [3].
On to `O=C(NC(c1ccccc1)c1ccc2cccnc2c1O)c1ccccc1` (stereo not given), for which the figures for the Inhibition in test [1], in test [2] and in test [3] were 94%, 63% and 53%, respectively.
With `COc1ccc2nccc([C@@H](O)CN3CCC(NCc4nc5ccccc5s4)CC3)c2c1.O=C(O)C(=O)O`, the Inhibition in test [1] is 93%; in test [2] it was 5%; in test [3], 8%.
